# A selection: hits, their analogues and other compounds. The true share with any hit is near 2.8%.
# Pol iota inh = qHTS for Inhibitors of Polymerase Iota; Pol iota fluorescent replication assay, 10 min; 390,000 tested, 1% active; DNA polymerase iota (Homo sapiens), Q9UNA4; Potency, µM (doses to about 115 µM), most hits filed as inhibitors
#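 Fluorescent replication assay read twice, at 0 min and 10 min after adding 50 nM (final) substrate. Enzyme (10 nM) and compounds were first incubated 15 min at room temperature; enzyme-free buffer wells were negative controls.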
# Pol beta inh = qHTS Assay for Inhibitors of DNA Polymerase Beta; Potency, µM (titrated, usually from 114 µM), actives largely listed as inhibitors; 340,000 tested, 1.3% active; Pol beta primer extension/strand displacement, fluorescence kinetic
#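 10 nM enzyme + cpd, 15 min RT; start with substrate 50 nM final; read 0 min and after 10 min RT. Corrected, normalized data; 4-parameter Hill curve fit.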
# Pol kappa inh-1 = qHTS for Inhibitors of Polymerase Kappa | Potency, µM (top dose mostly 107 µM), actives largely listed as inhibitors | purified Pol kappa, fluorescent DNA synthesis assay, 10 min | DNA polymerase kappa (Homo sapiens), Q9UBT6 | 400,000 tested, 0.53% active
#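 Pol kappa 10 nM + cpd, 15 min RT; start w/ substrate 50 nM final; fluorescence kinetic read, 0 and 10 min. Neg ctrl: buffer, no enzyme.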
# WRN inhibitor = qHTS for Inhibitors of WRN Helicase; 360,000 tested, 0.46% active; Potency, µM (top dose mostly 114 µM), most hits filed as inhibitors; AID 651768, 2012; WRN helicase unwinding, fluorescent forked duplex, kinetic; also: nearly all actives have a fitted effect of over 55% in size
#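 Kinetic red-fluorescence monitoring (525/598 nm) tracks WRN helicase activity after 100 nM fluorophore-quencher forked duplex and 2 mM ATP are added to 20 nM enzyme pretreated 15 min at room temperature with compound.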
# Pol eta inh-1 = qHTS for Inhibitors of Polymerase Eta | DNA polymerase eta (Homo sapiens), Q9Y253 | recombinant Pol eta, fluorescent DNA replication assay | Potency, µM (titrated, usually from 114 µM), most hits filed as inhibitors | 390,000 tested, 1.2% active
#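 Pol eta (10 nM) was preincubated with compounds for 15 min at room temperature, after which fluorescent replication substrate (50 nM final) was added to start the reaction. Fluorescence was read kinetically at 0 and 10 min.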
# PI5P4Ka inh = qHTS for Inhibitors of phosphatidylinositol 5-phosphate 4-kinase (PI5P4K); PI5P4Kalpha enzyme, ADP-Glo luminescence, 60 min; hits give low values; AID 652105, 2013; Phosphatidylinositol 5-phosphate 4-kinase type-2 alpha (Homo sapiens), P48426; 330,000 tested, 1.2% active; max response, %; active = max response of -50% or lower; inconclusive = between -30% and -50%; inactive = -30% or higher; also: value at the top dose of about 77 µM
# Target sequence (P48426 whole entry, looked up): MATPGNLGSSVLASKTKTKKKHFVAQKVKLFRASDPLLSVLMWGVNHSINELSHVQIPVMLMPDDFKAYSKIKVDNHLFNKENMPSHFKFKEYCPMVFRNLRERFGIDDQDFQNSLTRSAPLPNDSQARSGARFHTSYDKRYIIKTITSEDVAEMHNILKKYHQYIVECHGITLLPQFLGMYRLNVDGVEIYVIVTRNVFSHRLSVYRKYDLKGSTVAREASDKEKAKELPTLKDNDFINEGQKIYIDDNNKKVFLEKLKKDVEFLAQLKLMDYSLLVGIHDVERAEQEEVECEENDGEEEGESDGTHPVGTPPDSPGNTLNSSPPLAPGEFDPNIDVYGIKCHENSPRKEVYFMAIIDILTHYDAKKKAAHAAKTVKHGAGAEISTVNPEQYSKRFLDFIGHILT
#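 Enzyme plus substrate dispensed, test compounds pinned in, then ATP (5 microM final) added. After 60 min at RT, ADP-Glo reagent 1 for 45 min and reagent 2 for 30 min preceded luminescence imaging.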
# Pol iota confirm = qHTS for Inhibitors of Polymerase Iota: Confirmatory Assay for Cherry-picked Compounds | shares compounds with Pol kappa inh-1 | Pol iota primer extension, TAMRA/BHQ fluorescence | Potency, µM, most hits filed as inhibitors | 1,500 tested, 77% active
# GALK inh confirm = Confirmation Assay for Inhibitors of Human Galactokinase (GALK) | shares compounds with Pol eta inh-1 | purified GALK, Kinase-Glo ATP depletion luminescence | Potency, µM (top dose mostly 115 µM), hits mostly inhibitors | 150 tested, 70% active | AID 2015, 2009
# Redox cycling = Confirmatory Assay for Inhibitors of Human Galactokinase (GALK): Phenol-HRP redox assay counterscreen | Phenol red-HRP H2O2 redox cycling, absorbance 600 nm | Potency, µM (highest dose often 115 µM), usual class: inhibitors | 150 tested, 40% active | AID 2035, 2009 | shares compounds with Pol eta inh-1
# HEK293 viability = Secondary Assay for Inhibitors of Human Galactokinase (GALK): HEK-293 Cell Viability Assay; shares compounds with Pol eta inh-1; HEK-293 viability, ATP luminescence (CellTiter-Glo), 24/48 h; Potency, µM (series often up to 46.1 µM), actives largely listed as inhibitors; 170 tested, 10% active; AID 2547, 2010
# Pol kappa inh-2 = qHTS for Inhibitors of Polymerase Kappa: Confirmatory Assay for Cherry-picked Compounds | AID 720501, 2013 | 920 tested, 76% active | purified Pol-kappa, fluorescent strand-displacement substrate | shares compounds with Pol eta inh-1 | Potency, µM, most hits filed as inhibitors
# Pol eta inh-2 = qHTS for Inhibitors of Polymerase Eta: Confirmatory Assay for Cherry-picked Compounds; shares compounds with Pol eta inh-1; Pol eta primer extension, TAMRA/BHQ fluorescence, 10 min; Potency, µM, actives largely listed as inhibitors; 2,600 tested, 64% active
# ADP-Glo interf = qHTS for Inhibitors of PI5P4K: ADP-Glo counter assay. ADP-Glo detection counter-screen, luciferase luminescence, no enzyme. Potency, µM (highest dose often 76.9 µM), most hits filed as inhibitors. shares compounds with PI5P4Ka inh. 1,100 tested, under 10 active
# Hits are given with their value; n = inactive; u = inconclusive; x = no result shown; [ ] = another dose, or the depositor's remark. Unless noted, calls follow the shape of the dose curve; as a rule, active = well fitted curve in the direction sought with a large enough effect; inconclusive = small, poorly fitted or top-dose-only effect, or another doubt; inactive = no such curve, though single readings can be large; an effect the other way counts as inactive or inconclusive.
SMILES,Pol iota inh,Pol beta inh,Pol kappa inh-1,WRN inhibitor,Pol eta inh-1,PI5P4Ka inh,Pol eta inh-2,others
CCOc1ccc2nc(SCC(=O)c3ccc(C)s3)sc2c1,n,n,n,n,n,n,x,
CC(=O)c1ccc(S(=O)(=O)Nc2cccc(-n3cnnn3)c2)cc1,20µM,u,u,56µM,7.9µM,-67,30,Pol iota confirm=75;ADP-Glo interf=n
O=C(O)c1ccc(NS(=O)(=O)c2ccc3c(c2)C2C=CCC2C(c2ccccc2F)N3)cc1 (stereo not drawn),u,u,35µM,35µM,10µM,-51,19,Pol iota confirm=38;ADP-Glo interf=n
COc1cc2nc(N3CCCCC3)nc(NC3CCN(C)CC3)c2cc1OC,n,x,n,x,x,x,x,
O=C1CCCC2=C1C(c1ccc(O)c(O)c1)Nc1ccc3ncccc3c12 (stereo not drawn),13µM,11µM,40µM,u,35µM,u,u,Pol iota confirm=u
C[C@@H](c1ncncc1F)[C@](O)(Cn1cncn1)c1ccc(F)cc1F,x,n,x,x,x,x,x,
CCCCn1c(N)c(N(CCOC)C(=O)c2cc(-c3ccco3)nc3ccccc23)c(=O)[nH]c1=O,20µM,x,89µM,u,11µM,-71,u,Pol iota confirm=u;ADP-Glo interf=n
O=S(=O)(c1ccc2nc(-c3ccco3)c(-c3ccco3)nc2c1)N1CCOCC1,u,28µM,u,u,14µM,-78,24,Pol iota confirm=42;Pol kappa inh-2=9.5;ADP-Glo interf=n
O=C1C=CC(=O)N1c1ccccc1N1C(=O)C=CC1=O,40µM,x,u,u,u,-89,u,Pol iota confirm=u
N#Cc1c(SCC(=O)Nc2nc3ccc(Br)cc3s2)sc2c(O)cc(=O)[nH]c12,6.3µM,35µM,32µM,u,11µM,-102,15,Pol iota confirm=67;Pol kappa inh-2=8.4;ADP-Glo interf=n
COc1ccc(C(CC(=O)N2CCCCC2)c2c(OC)cc(OC)c3c(-c4ccccc4)cc(=O)oc23)cc1 (stereo not drawn),71µM,25µM,50µM,n[11.6 µM],20µM,-81,u,Pol iota confirm=42;ADP-Glo interf=n
CC(=O)Nc1sc2c(c1-c1nc3ccccc3s1)CCN(C(C)C)C2,u,3.5µM,u,n,u,n,x,Pol iota confirm=19;Pol kappa inh-2=12
O=C1C[C@H](c2ccccc2Cl)N1S(=O)(=O)c1ccccc1[N+](=O)[O-],n,x,n,x,x,x,x,
COc1cccc(NS(=O)(=O)c2ccc3c(c2)C2C=CCC2C(c2ccc(C(=O)O)cc2)N3)c1 (stereo not drawn),20µM,u,15.8µM,44.7µM,3.16µM,-66.3,26.9,Pol iota confirm=37.7;ADP-Glo interf=n
C=CCn1c(C)cc(C(=O)Cn2ncc(Cl)c(Cl)c2=O)c1C,20µM,11µM,u,u,28µM,-72,76,Pol iota confirm=u
Cn1c(=O)oc2cc(S(=O)(=O)Nc3ccc(O)cc3)ccc21,n,n,n,n,n,n,x,
Cc1ccccc1N1CCN(S(=O)(=O)c2nnc(NC(=O)c3ccc(C(C)C)cc3)s2)CC1,n,n,n,x,n,x,x,
Cc1ccc(NC(=O)C(Cc2ccccc2)NS(=O)(=O)c2ccc3c(c2)c(=O)n(C)c(=O)n3C)c(C)c1 (stereo not drawn),n,n,n,x,n,x,x,
O=C(NC1CCN(Cc2ccccc2)CC1)c1ccc(CS(=O)c2ccccc2Cl)o1 (stereo not drawn),x,x,x,n,n,n,x,
COCCOC(=O)c1[nH]c2c(c1C)C(=O)CC(c1ccco1)C2 (stereo not drawn),n,11µM,22µM,u,13µM,-55,38,Pol iota confirm=42;ADP-Glo interf=n
COc1ccc(S(=O)(=O)N2CCN(C(=O)C3COc4ccccc4O3)CC2)cc1 (stereo not drawn),10µM,x,28µM,50µM,10µM,-74,24,Pol iota confirm=15;Pol kappa inh-2=17;ADP-Glo interf=n
O=C(c1ccc(F)c(F)c1)N1CCCc2ccccc21,n,n,n,n,n,n,x,
Nc1ccc(Br)c2cccnc12,u,n,n,n,u,n,u,
CC(=O)Nc1sc2c(c1-c1nc3ccccc3s1)CCCN(C(C)C)C2,x,x,x,x,x,x,x,Pol iota confirm=53;Pol kappa inh-2=12
COc1ccc(NC(=O)c2ccc3c(c2)NC(=O)CS3)cc1,n,x,n,n,n,n,x,
SMILES,Pol iota inh,Pol beta inh,Pol kappa inh-1,WRN inhibitor,Pol eta inh-1,PI5P4Ka inh,Pol eta inh-2,others
CC1=C(C(=O)O)N2C(=O)C(NC(=O)c3nn(C)c(C)c3Cl)C2SC1 (stereo not drawn),u,n,n,n,31.6µM,u,47.8,Pol kappa inh-2=42.3
CS(=O)(=O)N1N=C(c2ccco2)CC1c1ccco1 (stereo not drawn),u,u,79µM,n[11.6 µM],22µM,-64,30,Pol iota confirm=53;Pol kappa inh-2=19;ADP-Glo interf=n
N#Cc1c(N2CCCC2)nc(N)c2c(N)nc(N3CCCC3)cc12,2.5µM,u,n,n[11.6 µM],2.8µM,n,60,Pol iota confirm=38;GALK inh confirm=2.1µM;Redox cycling=1.9µM;HEK293 viability=n
CCC(=O)c1ccc(OCC(=O)Nc2nc(-c3cccnc3)cs2)cc1,13µM,x,n,u,13µM,n,67,
O=C1C=C(c2ccc(C(=O)O)cc2)C[C@@H](c2ccc3c(c2)OCO3)C1,u,x,n,n[11.6 µM],u,u,u,
CN1CCN(C(CNC(=O)C(=O)Nc2ccc(Cl)cc2)c2cccnc2)CC1 (stereo not drawn),n,n,n,x,n,x,x,
CCOC(=O)C1CCN(Cc2cc(C(C)(C)C)c(O)c(C(C)(C)C)c2)CC1,n,n,n,n,n,n,x,
CCOC(=O)c1[nH]c2ccc(C)cc2c1NC(=O)CN1CCCCC1,n,n,n,n,n,n,x,
C=CCNC(=O)COC(=O)c1c2c(nc3ccccc13)CCC2,22.4µM,22.4µM,89.1µM,u,35.5µM,-75.5,53.6,Pol iota confirm=u;ADP-Glo interf=n
NS(=O)(=O)c1ccc(NC(=O)C2Cc3ccccc3CN2C(=O)c2ccco2)cc1 (stereo not drawn),20µM,28µM,79µM,u,20µM,-87,67,Pol iota confirm=u;ADP-Glo interf=n
